Screening data as filed in PubChem.
NTMT1 inh: Primary qHTS for Inhibitors of N-terminal methyltransferase 1 (NTMT1): MTaseGlo Assay; NTMT1 MTase-Glo SAH luminescence, purified enzyme; Potency, µM (series often up to 114 µM), actives largely listed as inhibitors; hit rate 2.5% among 59,000; AID 1645870, 2021; further: nearly all actives have a fitted effect of over 65% in size
B2AR arrestin ag: qHTS assay of beta-arrestin-biased ligands of beta2-adrenergic receptor: NCGC Sytravon Library Screen. Beta-2 adrenergic receptor (Homo sapiens), P07550. HTLA Tango cells, beta-arrestin recruitment, luciferase luminescence, 18 h. Potency, µM (top dose mostly 46.1 µM), most hits filed as activators. 44,000 tested, under 10 active. AID 1347077, 2019
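Tango cell line, 1% FBS DMEM; cpd titration up to 46 microM; 18 hr, 37 degrees C, 5% CO2. Luciferin/ATP substrate mix added, 15 min RT, luminescence. %Activity, CRC fitting, curve-class categorization.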
GALK inhibitor: qHTS Assay for Inhibitors of Human Galactokinase (GALK): NCGC Sytravon Library Screen. Potency, µM (top dose mostly 57.5 µM), actives largely listed as inhibitors. 44,000 tested, under 10 active. recombinant GALK, Kinase-Glo ATP luminescence, 1 h. AID 1347072, 2019. P51570
Target sequence (P51570 whole entry, looked up): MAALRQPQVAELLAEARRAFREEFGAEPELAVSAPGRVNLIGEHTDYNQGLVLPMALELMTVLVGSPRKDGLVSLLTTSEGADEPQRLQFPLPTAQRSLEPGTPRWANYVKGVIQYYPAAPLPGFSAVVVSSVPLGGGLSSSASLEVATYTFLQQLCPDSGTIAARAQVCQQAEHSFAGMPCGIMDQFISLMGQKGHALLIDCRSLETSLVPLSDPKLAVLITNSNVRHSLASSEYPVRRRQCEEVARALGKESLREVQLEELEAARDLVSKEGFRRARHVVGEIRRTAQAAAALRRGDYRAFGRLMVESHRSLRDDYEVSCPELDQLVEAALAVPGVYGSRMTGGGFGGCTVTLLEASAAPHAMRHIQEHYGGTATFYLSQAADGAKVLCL
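Reactions with and without enzyme served as controls. GALK at 5 nM phosphorylates 100 uM galactose using 35 uM ATP (HEPES pH 8.0, Mg2+) for 1 h at RT, with luminescence read 10 min after adding Kinase-Glo Plus.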
GALC G270D up: A Novel Cell-Based Assay to Identify Small Molecules for B -Galactocerebrosidase. 145M-Twi-hGALC-G270D cells, HMU-beta-Gal fluorescence, 48 h. P54803. hit rate 0.1% among 45,000. Potency, µM (doses to about 57.5 µM), most hits filed as activators; further: nearly all actives have a fitted effect of over 65% in size
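qHTS, 1536-well; 145M-Twi-hGALC-G270D cells (WT line also made) in DMEM/F12 + 10% FBS; compound incubation on live cells; HMU-β-gal 0.1 mM final, pH 5.2, NaTC; carbonate stop; fluorescence increase = enhanced residual activity.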
GPR32 ag: qHTS for Agonists of Human Resolvin D1 Receptor DRV1; AID 1346428, 2018; activation, % at 76.9 µM; hit rate 2.5% among 48,000; Probable G-protein coupled receptor 32 (Homo sapiens), O75388; CHO-K1 GPR32 beta-arrestin PathHunter luminescence, 90 min; zero percent set by DMSO-only wells;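 active means activation of at least 60% and not above a set upper limit, about 1 call in 100 departs from these limits; inconclusive means activation of 40% to 60%, or above that upper limit; inactive means activation under 40%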
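CHO-K1 cells stably expressing ProLink-tagged GPR32 and Enzyme Activator-tagged beta-arrestin were seeded at 2,500 cells/well overnight, exposed to compounds for 90 min at 37 °C, then read by beta-Gal complementation chemiluminescence after 1 h detection reagent.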
Of the large screens only hits and unclear results are named; the others gave an inactive call; ! = not active in a repeat. In the library only some 3.6% were active in any assay of this set; here they are far more common. Unless noted, the call rests on the fitted dose curve; in most records, active means well fitted curve in the direction sought with a large enough effect; inconclusive means small, poorly fitted or top-dose-only effect, or another doubt; inactive means no such curve, though single readings can be large; an effect the other way counts as inactive or inconclusive.

COc1ccc(-c2n[nH]c3c2C(c2ccc(Cl)cc2Cl)NC3=O)cc1 (stereo not given)	GPR32 ag 87
CCN(CC)c1ncnc2c1cnn2-c1cc(Cl)ccc1C	GPR32 ag 72
CC(=O)OC[C@]12[C@@H](OC(=O)c3ccoc3)C[C@@H]3[C@@H](OC(C)=O)[C@]1(OC3(C)C)[C@@](C)(O)C[C@H](OC(=O)c1ccoc1)[C@@H]2OC(=O)c1ccoc1	none (no result: B2AR arrestin ag, GALK inhibitor, GALC G270D up, GPR32 ag)
Cc1cc(C)c(Cn2c(CCNC(=O)c3ccco3)nc3ccccc32)c(C)c1	GPR32 ag 68 (no result: NTMT1 inh, GALC G270D up)
O=C1c2[nH]nc(-c3ccc(Br)cc3)c2C(c2cccc(O)c2)N1c1ccc(Cl)cc1 (stereo not given)	GPR32 ag 96
N#Cc1ccc(Cn2cncc2CN2CCN(c3cccc(Cl)c3)C(=O)C2)cc1	none (no result: B2AR arrestin ag, GALK inhibitor, GALC G270D up, GPR32 ag)
O=Cc1ccc(O)c(O)c1O	NTMT1 inh 17.8µM (no result: B2AR arrestin ag, GALK inhibitor)
O=c1[nH]c([C@@H]2CCCN2)nc2c1oc1ccc(Cl)cc12	none (no result: B2AR arrestin ag, GALK inhibitor, GALC G270D up, GPR32 ag)
CC(=NNC(=O)c1cccc(S(=O)(=O)N2CCOCC2)c1)c1cc(Cl)ccc1O	none (no result: B2AR arrestin ag, GALK inhibitor, GALC G270D up, GPR32 ag)
CC1CC1C(=O)Nc1ccc([S+](=O)([O-])Nc2nccs2)cc1 (stereo not given)	none (no result: B2AR arrestin ag, GALK inhibitor, GALC G270D up, GPR32 ag)
O=C(NCCc1ccc(Cl)cc1)c1ccc(CS(=O)(=O)Cc2ccccc2F)o1	GPR32 ag 111
CN1CCN(C(=O)c2ccc3cc(CCNc4ncnc5ccc(C#N)cc45)ccc3c2)CC1	none (no result: B2AR arrestin ag, GALK inhibitor, GALC G270D up, GPR32 ag)
CCc1cccc(NS(=O)(=O)c2ccc(-n3cccn3)cc2)c1	GPR32 ag 85.9
COc1ccccc1OC(C)C(=O)N1CCC(c2nc3ccccc3s2)CC1 (stereo not given)	GALC G270D up inconclusive, GPR32 ag 85
CCOC(=O)c1c(Nc2ccccc2)nnc(-c2ccccc2)c1-c1ccccc1	none
CC(=CC(=O)Nc1ccccc1C(=O)O)c1ccc2ccccc2c1	NTMT1 inh 34µM (no result: B2AR arrestin ag, GALK inhibitor, GALC G270D up, GPR32 ag)
Cc1nc(-c2ccc(S(=O)(=O)Nc3cc(Cl)ccc3C)cc2)co1	GPR32 ag 82
O=C(c1ccc(F)cc1)N1CCC(c2nc3ccccc3s2)CC1	GPR32 ag 64
O=C(O)c1ccc(-n2cccc2/C=C2\SC(=O)N(Cc3ccccc3Cl)C2=O)cc1	NTMT1 inh 50µM (no result: B2AR arrestin ag, GALK inhibitor, GALC G270D up, GPR32 ag)
Cc1nc(-c2ccc(S(=O)(=O)Nc3ccc(OC(F)(F)F)cc3)cc2)co1	GPR32 ag 114
COc1ccc2c(CNC3CCC(C)CC3)c(C(=O)O)n(Cc3ccc(F)cc3)c2c1 (stereo not given)	GPR32 ag 91.1
Cc1ccc(NC(=O)[C@H]2CCCN(C(=O)c3c(C)cccc3F)[C@H]2c2ccc(NC3CCCC3)cc2)cc1C(F)(F)F	none (no result: B2AR arrestin ag, GALK inhibitor, GALC G270D up, GPR32 ag)
COc1cccc(CNc2ccc([S+](=O)([O-])Nc3ccccc3)cc2)c1Cl	none (no result: B2AR arrestin ag, GALK inhibitor, GALC G270D up, GPR32 ag)
Cc1c2cnn(-c3ccccc3)c(=O)c2c(C)n1CC(=O)N1CCN(c2ccc(F)cc2)CC1	NTMT1 inh inconclusive
Cc1ccc(C(=O)Nc2cccc(O)c2)cc1S(=O)(=O)N1CCCCCC1	NTMT1 inh inconclusive, GPR32 ag 82
COc1ccc(S(=O)(=O)NCc2ccc(C(=O)NCCc3ccc(Cl)cn3)cc2)cc1	none (no result: B2AR arrestin ag, GALK inhibitor, GALC G270D up, GPR32 ag)
CCCCCCCCCCCCCCCCCC(=O)O	none (no result: B2AR arrestin ag, GALK inhibitor)
COc1ccc(S(=O)(=O)N(CC(=O)Nc2cc(C)ccc2OC)Cc2ccccc2)cc1	NTMT1 inh 2.51µM
COc1ccccc1NC(=O)c1ccc2ccccc2c1	none (no result: B2AR arrestin ag, GALK inhibitor, GALC G270D up, GPR32 ag)
Fc1ccc(-n2ncc3c(NC4CCCCCC4)ncnc32)cc1	GPR32 ag 80
COc1cccc(NC(=O)CC2C(=O)OCCN2Cc2ccccc2)c1 (stereo not given)	NTMT1 inh inconclusive
Cc1ccc(CN2C(=O)SC(Nc3ccc(Cl)cc3)C2=O)cc1 (stereo not given)	GPR32 ag 61
C=C1CCC[C@]2(C)C=C3OC(=O)C(C)=C3C[C@@H]12	none (no result: B2AR arrestin ag, GALK inhibitor, GALC G270D up, GPR32 ag)
CCOC(=O)N1CCc2c(sc(NCc3ccc(OC)c(OC)c3OC)c2C(=O)Nc2ccc(OC)cc2OC)C1	GPR32 ag 86
C=CC(C)(O)CC/C=C(\C)C1CC=C(C)C(=O)O1 (stereo not given)	none (no result: B2AR arrestin ag, GALK inhibitor, GALC G270D up, GPR32 ag)
